Sampled rows, rich in hits. Any-hit rate of the full collection: about 17%.
TDP1 cell noCPT – qHTS for Inhibitors of human tyrosyl-DNA phosphodiesterase 1 (TDP1): qHTS in cells in absence of CPT; DT40 Tdp1-/- hTDP1 cells, no CPT, ATP luminescence, 48 h; hit rate 15% among 420,000; Potency, µM (top dose mostly 46.2 µM), inactives show at the top dose activity change, negative = growth inhibition, hits mostly inhibitors; note: % is set by controls: 0 for no effect and ±100 for the full control effect; nearly all actives have a fitted effect of over 55% in size
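Compound effects on proliferation are scored in DT40 Tdp1-/-;hTDP1 cells in the absence of CPT. ATP levels (CellTiter-Glo luminescence) are recorded after a ≥48 hr, 37 °C incubation.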
ClpP mod – qHTS Assay for Activators of ClpP; AID 651965, 2013; hit rate 1.9% among 340,000; Potency, µM (titrated, usually from 57.5 µM), for the others: top-dose activity change, negative = active; purified B. subtilis ClpP, FRET peptide cleavage, 20 min; active = well fitted falling curve with a large enough effect; inconclusive = small, poorly fitted or top-dose-only effect; inactive = no such curve, though single readings can be large or run the other way; note: the source files actives as falling curves though it sought activators and does not explain the sign; nearly all actives have a fitted effect of over 65% in size
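FRET quenching reversal measured ClpP activation: 10 microg/mL B. subtilis ClpP at pH 8 with the FRET-FV decapeptide, read at 430 nm after 320 nm excitation. The 20-min minus 0-min signal was scaled between DMSO/no-enzyme wells and ADEP (5.8 microM final).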
DT40 TDP1 CPT – qHTS for Inhibitors of human tyrosyl-DNA phosphodiesterase 1 (TDP1): qHTS in cells in presence of CPT; chicken DT40 Tdp1-/-;hTDP1 cells + 20 nM CPT, ATP luminescence, 48 h; Potency, µM (highest dose often 46.2 µM), for inactives: at the top dose activity change, negative = growth inhibition, actives largely listed as inhibitors; hit rate 12% among 420,000; note: % is set by controls: 0 for no effect and ±100 for the full control effect; nearly all actives have a fitted effect of over 55% in size
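Chicken DT40 Tdp1-/- cells complemented with human TDP1, 400 cells/well, exposed to compounds plus 20 nM camptothecin for at least 48 h at 37 C; viability read as ATP content by CellTiter-Glo luminescence.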
TDP1 block – qHTS Assay for Inhibitors of Tyrosyl-DNA Phosphodiesterase (TDP1). Tyrosyl-DNA phosphodiesterase 1 (Homo sapiens), Q9NUW8. AID 485290, 2010. hit rate 0.28% among 350,000. Potency, µM (titrated, usually from 130 µM), for inactives: at the highest dose activity change, negative = inhibition, actives largely listed as inhibitors. recombinant TDP1, AlphaScreen DNA substrate cleavage; note: % is set by controls: 0 for no effect and ±100 for the full control effect; nearly all actives have a fitted effect of over 40% in size
Target sequence (Q9NUW8 whole entry, looked up): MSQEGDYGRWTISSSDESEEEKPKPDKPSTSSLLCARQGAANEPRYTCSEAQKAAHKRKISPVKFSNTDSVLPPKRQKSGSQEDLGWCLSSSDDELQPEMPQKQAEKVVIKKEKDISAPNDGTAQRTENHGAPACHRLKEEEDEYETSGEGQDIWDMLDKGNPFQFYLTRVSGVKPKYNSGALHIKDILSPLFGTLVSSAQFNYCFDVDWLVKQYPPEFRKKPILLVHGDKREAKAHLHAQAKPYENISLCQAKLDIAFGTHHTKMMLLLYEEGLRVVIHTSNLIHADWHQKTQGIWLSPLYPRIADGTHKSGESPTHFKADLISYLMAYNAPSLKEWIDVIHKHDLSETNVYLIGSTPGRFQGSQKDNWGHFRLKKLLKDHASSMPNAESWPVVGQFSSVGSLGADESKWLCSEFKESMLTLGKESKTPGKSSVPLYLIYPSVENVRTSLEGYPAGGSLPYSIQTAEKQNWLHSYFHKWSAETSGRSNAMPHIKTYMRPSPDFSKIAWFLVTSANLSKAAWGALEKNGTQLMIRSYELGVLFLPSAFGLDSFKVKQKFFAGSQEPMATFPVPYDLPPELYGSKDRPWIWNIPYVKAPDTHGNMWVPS
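Steps: enzyme plus compound, 15 min RT; add biotin/phosphotyrosine-FITC oligonucleotide (15 nM final), react 5 min; add donor/acceptor beads (10 ug/ml final), 10 min; read AlphaScreen. Tdp1 at 1 nM final.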
Active calls of the source: *; [ ] = dose if it differs, or a comment. Unless noted, calls come from the whole dose curve; as a rule, active = well fitted curve in the direction sought with a large enough effect; inconclusive = small, poorly fitted or top-dose-only effect, or another doubt; inactive = no such curve, though single readings can be large; an effect the other way counts as inactive or inconclusive. Potency is the fitted concentration of half-maximal effect.

Results for Cn1c2ccccc2c2ccc3c(c21)C(=O)C=CC3=O ?
TDP1 cell noCPT: 0.52µM*; ClpP mod: -4%; DT40 TDP1 CPT: 0.41µM*

How did O=C(Nc1ccc2c(c1)OCO2)[C@@H]1[C@@H]2C(=O)N(C3CCCCC3)C(=O)[C@@H]2C2c3ccccc3C=CN21 (some centres undefined) do in these assays?
TDP1 block: 3%

What do the screens show for `COc1ccc(-n2nc3c(N4CCCC(C(=O)NCCc5ccc(C)cc5)C4)nnc(C)c3c2C)cc1` (centres undefined)?
TDP1 cell noCPT: 3.7µM*; ClpP mod: 4%; DT40 TDP1 CPT: 3.3µM*; TDP1 block: 3%

Results for COc1ccc(OC)c(Nc2nc(-c3sc(N)nc3C)cs2)c1 ?
TDP1 cell noCPT: 26µM*; ClpP mod: -2%; DT40 TDP1 CPT: inconclusive; TDP1 block: 11%

Results for COc1ccc(-c2cnc(SCC(=O)Nc3nc(C(C)(C)C)cs3)n2Cc2ccco2)cc1 ?
TDP1 cell noCPT: 21µM*; ClpP mod: -5%; DT40 TDP1 CPT: inconclusive; TDP1 block: 9%

What do the screens show for `O=C(c1ccc2c3c(cccc13)CC2)C1CCCN(C(=O)c2cccnc2)C1` (centres undefined)?
TDP1 cell noCPT: 21µM*; ClpP mod: 4%; DT40 TDP1 CPT: 12µM*; TDP1 block: 3%

What do the screens show for `Cc1ccc(C(=O)c2c3ccc(C(F)(F)F)cc3[n+]([O-])n2CCCC(N)=O)cc1`?
TDP1 cell noCPT: -14%; ClpP mod: 1%; DT40 TDP1 CPT: -9%; TDP1 block: 2%

How did Cc1ccc(C)c(-n2cc(-c3ccccc3)nc2SCC(=O)Nc2ccccc2)c1 do in these assays?
TDP1 cell noCPT: 18µM*; ClpP mod: 1%; DT40 TDP1 CPT: inconclusive; TDP1 block: 6%

How did COc1ccc(Nc2nc(N3CCCC3)nc(N3CCCC3)n2)c(OC)c1 do in these assays?
TDP1 cell noCPT: inconclusive; ClpP mod: 0%; DT40 TDP1 CPT: inconclusive; TDP1 block: 2%

What do the screens show for `Cc1nn(Cc2ccccc2)c2c1C(c1ccncc1)C(C#N)=C(N)O2` (centres undefined)?
TDP1 cell noCPT: 23µM*; ClpP mod: 1%; DT40 TDP1 CPT: 21µM*; TDP1 block: 8%

Results for O=C1C2C3C=CC(C3)C2C(=O)N1Nc1c(Cl)cc(Cl)cc1Cl (centres undefined) ?
TDP1 cell noCPT: 6%; ClpP mod: 1%; DT40 TDP1 CPT: -20%; TDP1 block: 8%

Results for CCc1ccc(NS(=O)(=O)c2ccc3[nH]cc(C(=O)NCc4ccc(C)cc4)c(=O)c3c2)cc1 ?
TDP1 cell noCPT: inconclusive; ClpP mod: -26%; DT40 TDP1 CPT: inconclusive

How did COc1ccc(-c2noc(-c3cccnc3NCc3ccco3)n2)cc1 do in these assays?
TDP1 cell noCPT: inconclusive; ClpP mod: 4%; DT40 TDP1 CPT: -20%; TDP1 block: 9%

Results for COc1ccc2nc(-c3ccccc3)nc(SC)c2c1 ?
TDP1 cell noCPT: -16%; ClpP mod: 22µM*; DT40 TDP1 CPT: -10%

What do the screens show for `COc1ccc(C(=O)NCCSc2c[nH]c3ccccc23)cc1OC`?
TDP1 cell noCPT: 21µM*; ClpP mod: -1%; DT40 TDP1 CPT: inconclusive; TDP1 block: 6%

What do the screens show for `Cc1c(C)n(Cc2ccccc2)c2ccc(C(=O)NCc3ccccc3F)cc12`?
TDP1 cell noCPT: 18µM*; ClpP mod: inconclusive; DT40 TDP1 CPT: 18µM*; TDP1 block: 11%

Results for Cc1ccc(S(=O)(=O)N2CCN(c3nc(-n4ccnc4)nc4ccccc34)CC2)cc1 ?
TDP1 cell noCPT: -17%; ClpP mod: inconclusive; DT40 TDP1 CPT: -17%

How did COC(=O)C[C@@H]1C[C@@H]2c3cc(NS(=O)(=O)c4ccccc4)ccc3O[C@@H]2[C@@H](CO)O1 do in these assays?
TDP1 cell noCPT: inconclusive; ClpP mod: 1%; DT40 TDP1 CPT: inconclusive

What do the screens show for `NCCn1oc(=O)[nH]c1=O`?
TDP1 cell noCPT: 0%; DT40 TDP1 CPT: -2%; TDP1 block: 5%

What do the screens show for `COc1ccccc1CNC(=O)C(=O)NCC(c1ccco1)N1CCOCC1` (centres undefined)?
TDP1 cell noCPT: 15%; ClpP mod: 0%; DT40 TDP1 CPT: -14%; TDP1 block: 2%

How did CCC(=O)Nc1cc(NC(=O)CSc2ncc(-c3ccc(F)cc3)n2Cc2ccco2)ccc1C do in these assays?
TDP1 cell noCPT: 6%; ClpP mod: inconclusive; DT40 TDP1 CPT: -14%; TDP1 block: 8%

What do the screens show for `Cc1ccc(S(=O)(=O)N2Cc3ccccc3CC2C(=O)NC(C)(C)C)cc1` (centres undefined)?
TDP1 cell noCPT: -12%; ClpP mod: -1%; DT40 TDP1 CPT: -25%

How did COc1ccc(-c2noc(CCC(=O)NCC3CCN(Cc4cccc(C)c4)CC3)n2)cc1 do in these assays?
TDP1 cell noCPT: 23µM*; ClpP mod: -1%; DT40 TDP1 CPT: inconclusive; TDP1 block: 1%

How did CCOc1cccc(CC(=O)N2CCc3c([nH]c4ccccc34)C2c2ccc(C)cc2)c1OCC (centres undefined) do in these assays?
TDP1 cell noCPT: 18µM*; ClpP mod: -6%; DT40 TDP1 CPT: inconclusive; TDP1 block: 5%

How did C#C[C@]1(O)CC[C@H]2[C@@H]3CCC4=CCCC[C@@H]4[C@H]3C(=C)C[C@@]21CC do in these assays?
TDP1 cell noCPT: -8%; DT40 TDP1 CPT: 3%

What do the screens show for `Cc1ccc(Cl)cc1N1CCN(Cc2nc3c(c(=O)[nH]c(=O)n3C)n2Cc2ccccc2F)CC1`?
TDP1 cell noCPT: 23µM*; ClpP mod: 0%; DT40 TDP1 CPT: inconclusive; TDP1 block: 7%

Results for CCNC(=O)C1(C)CCN1CCC(=O)c1ccc(C)cc1 (centres undefined) ?
TDP1 cell noCPT: 16µM*; ClpP mod: 1%; DT40 TDP1 CPT: 21µM*

How did CCN1C(=O)[C@H]2[C@@H](c3ccc(-c4ccccc4)cc3)N3CCC[C@@]3(C(=O)OC)[C@H]2C1=O do in these assays?
TDP1 cell noCPT: 18µM*; ClpP mod: -14%; DT40 TDP1 CPT: inconclusive; TDP1 block: -1%

How did O=c1c2oc3ccccc3c2n(Cc2ccccc2)c(=O)n1Cc1ccco1 do in these assays?
TDP1 cell noCPT: -21%; ClpP mod: 10%; DT40 TDP1 CPT: -21%; TDP1 block: 3%

What do the screens show for `O=C(Nc1nc2c(s1)CCCC2)c1cccc(S(=O)(=O)N2CCCc3ccccc32)c1`?
TDP1 cell noCPT: 23µM*; ClpP mod: inconclusive; DT40 TDP1 CPT: 26µM*; TDP1 block: 3%

How did COC(=O)[C@@]1(Cc2ccccc2)[C@H]2c3cc(C(=O)N4CCCC4)n(CCN4CNCC4=O)c3C[C@H]2CN1C(=O)c1ccccc1 do in these assays?
TDP1 block: 9%

How did O=C(NC1CCCC1)c1ccc2c(c1)N(Cc1ccccc1Cl)C(=O)c1ccccc1S2 do in these assays?
TDP1 cell noCPT: inconclusive; ClpP mod: 2%; DT40 TDP1 CPT: -24%; TDP1 block: -3%

How did CCOc1cc(/C=N/NC(=O)c2c(-c3ccccc3)noc2C)ccc1O do in these assays?
TDP1 cell noCPT: -7%; ClpP mod: -3%; DT40 TDP1 CPT: -23%; TDP1 block: 1%
